These results are taken from PubChem BioAssay (NCI).

Test systems include T-47D breast; BT-549 breast; MDA-MB-435 melanoma; SW-620 colon; MCF7 breast; HCT-116 colon; HCC-2998 colon; KM12 colon.
Holding throughout (assay): NCI-60 one-dose screen, 48 h (100 = growth as untreated, 0 = no growth, -100 = all killed)
What all share (conditions): 10 µM unless noted

The structures appear in SMILES notation. Compounds without any hit were thinned out: in the full panel of roughly 83,000, 20% have a hit.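 For each line, cells grew in 96-well plates with the test compound present at a single concentration for 48 hours.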 Values without a mark were called inactive. Activity calls are given as the source filed them. How the source made its calls: active means growth percent below 10; inactive means the rest.

Turning to `COc1ccc(-c2cc(-c3cccs3)n(N=O)c(=O)c2C#N)cc1`, the growth was 97.4% with T-47D breast; 104% in the experiment on BT-549 breast; 125% with MDA-MB-435 melanoma; 112% in the experiment with SW-620 colon; 95.8% in the experiment with MCF7 breast; 105% in the experiment on HCT-116 colon. Also, the growth in the experiment with HCC-2998 colon is 112%; in the experiment with KM12 colon it was 109%.
As for `C[C@@H](C(=O)O)c1ccc2c3cc(Cl)ccc3n(Cc3cc(=O)oc4ccc(Cl)cc34)c2c1`, the growth is 86.8% in the experiment on T-47D breast; 86.7% with BT-549 breast; 104% with MDA-MB-435 melanoma; 107% in the experiment on SW-620 colon; 90.7% in the experiment on MCF7 breast; 87.8% with HCT-116 colon. For the same compound, the values for the growth in the experiment with HCC-2998 colon and with KM12 colon were 101% and 99%, respectively.
In the case of `Fc1cccc(-c2[nH]nc3nc(Nc4cccnc4)sc23)c1`, the growth in the experiment with T-47D breast is 50.8%; with BT-549 breast, 60.6%; in the experiment on MDA-MB-435 melanoma it was -8.7% (active); with SW-620 colon, 41.6%; in the experiment on MCF7 breast, 29.3%; in the experiment on HCT-116 colon, 35%. Moreover, the growth with HCC-2998 colon was 70.2%; in the experiment with KM12 colon, 22.8%.
Take `COC(=O)[C@]12CC[C@@H](C)[C@H](C)[C@@H]1C1=CC[C@@H]3[C@@]4(C)C(c5ncon5)=C[C@@](C)(CO)C4=CC[C@@]3(C)[C@]1(C)CC2`: the growth with T-47D breast is -0.698% (active); in the experiment with BT-549 breast, 8.08% (active); in the experiment on MDA-MB-435 melanoma, -24% (active); in the experiment on SW-620 colon, -34.7% (active); with MCF7 breast it was -63% (active); in the experiment with HCT-116 colon, -83.1% (active). Moreover, the results for the growth in the experiment on HCC-2998 colon and with KM12 colon were -83.3% (active) and -47.6% (active), respectively.
`CC(=O)OCCCCCCn1c2ccccc2c2c3c(c4c5ccccc5n(C)c4c21)C(=O)N(O)C3=O`: the growth in the experiment on T-47D breast is 42.9%; in the experiment on BT-549 breast it was 69.2%; in the experiment on MDA-MB-435 melanoma, 75.9%; in the experiment on SW-620 colon, 76.4%; in the experiment with MCF7 breast, 30.4%; in the experiment on HCT-116 colon, 48.6%. Besides, the results for the growth in the experiment on HCC-2998 colon and in the experiment with KM12 colon were 76% and 68.8%, respectively.
For `N#C/C(=C\c1ccc(-c2cccc(C(F)(F)F)c2)o1)c1nc(-c2ccco2)cs1`, the growth in the experiment with T-47D breast was -17.6% (active); in the experiment on BT-549 breast, 97%; in the experiment with MDA-MB-435 melanoma, 102%; with SW-620 colon it was 104%; with MCF7 breast, 22.4%; in the experiment with HCT-116 colon, 91.7%. For the same compound, the growth in the experiment with HCC-2998 colon is 29.5%; in the experiment with KM12 colon, 65.5%.
In the case of `Cc1nnc2nc(N)[nH]n2c1=O`, the growth was 96.1% with T-47D breast; 99.6% in the experiment with BT-549 breast; 113% in the experiment on MDA-MB-435 melanoma; 107% in the experiment with SW-620 colon; 97.9% in the experiment on MCF7 breast; 101% in the experiment with HCT-116 colon. Also, the growth in the experiment on HCC-2998 colon is 102%; in the experiment on KM12 colon it was 96%.
As to `O=C(/C=C/c1cccc(O)c1)c1ccccc1O`, the growth is 91.2% in the experiment on T-47D breast; 85.2% with BT-549 breast; 76% with MDA-MB-435 melanoma; 86.3% with SW-620 colon; 63.5% with MCF7 breast; 78.1% with HCT-116 colon. The growth in the experiment with HCC-2998 colon is 98%; in the experiment with KM12 colon it was 72.5%.
`CC1(C)CC[C@]2(C(=O)Nc3ccccn3)CC[C@]3(C)C(=CC[C@@H]4[C@@]5(C)C/C(=C/c6ccncc6)C(=O)C(C)(C)[C@@H]5CC[C@]43C)[C@@H]2C1`: the growth with T-47D breast is 13.3%; in the experiment on BT-549 breast, 35.7%; in the experiment on MDA-MB-435 melanoma, 14.8%; in the experiment on SW-620 colon it was 20%; with MCF7 breast, 21.7%; in the experiment with HCT-116 colon, -1.02% (active). For the same compound, the values for the growth in the experiment on HCC-2998 colon and in the experiment on KM12 colon were 25% and -6.73% (active), respectively.
`CC1(C)[C@@H](O)CC[C@]2(C)[C@H]3CC[C@@H]4[C@H]5[C@H](C(=O)/C=C/c6ccc(C(F)(F)F)cc6)CC[C@]5(CO)CC[C@@]4(C)[C@]3(C)CC[C@@H]12`: the growth in the experiment with T-47D breast is 34.1%; in the experiment on BT-549 breast, 60%; in the experiment on MDA-MB-435 melanoma it was 42.5%; with SW-620 colon it was 44.5%; in the experiment with MCF7 breast, 32.3%; in the experiment on HCT-116 colon, 15.3%. In addition, the growth with HCC-2998 colon was 77.2%; in the experiment on KM12 colon, 68.7%.
For `CCNCCCn1c2c(c3ccc([N+](=O)[O-])cc3c1=O)C(=O)c1cc(OC)cnc1-2`, the growth in the experiment on T-47D breast was -12.9% (active); with BT-549 breast, -16.2% (active); in the experiment on MDA-MB-435 melanoma it was -54.4% (active); with SW-620 colon it was -27% (active); in the experiment on MCF7 breast, -3.1% (active); with HCT-116 colon, -69.8% (active). For the same compound, the growth in the experiment with HCC-2998 colon was -8.05% (active); with KM12 colon it was -3.89% (active).
As to `CN(C)CCCC1(c2ccc(F)cc2)OCc2cc(-c3ccc(C(F)(F)F)nc3)ccc21` (stereo not given), the growth in the experiment on T-47D breast is 66.5%; in the experiment with BT-549 breast, 94.7%; in the experiment on MDA-MB-435 melanoma it was 67.9%; in the experiment with SW-620 colon, 83.5%; in the experiment on MCF7 breast it was 56.7%; in the experiment on HCT-116 colon, 58.4%. Moreover, the growth is 31.8% in the experiment on HCC-2998 colon and 80.2% in the experiment with KM12 colon.
For `O=C(O[C@@H]1Cc2c(O)cc(O)cc2O[C@@H]1c1cc(O)c(O)c(O)c1)c1cc(O)c2c(c1)OCO2`, the growth in the experiment on T-47D breast is 91.3%; in the experiment with BT-549 breast it was 96.2%; in the experiment with MDA-MB-435 melanoma it was 105%; in the experiment with SW-620 colon it was 106%; with MCF7 breast, 100%; in the experiment on HCT-116 colon it was 86.3%. Besides, the growth was 104% in the experiment with HCC-2998 colon and 101% with KM12 colon.
As for `N=C(N)c1ccc(S(N)(=O)=O)cc1`, the growth in the experiment with T-47D breast is 101%; with BT-549 breast, 94.2%; in the experiment with MDA-MB-435 melanoma it was 98.5%; with SW-620 colon it was 105%; in the experiment on MCF7 breast, 99.4%; with HCT-116 colon, 93.9%. Further, the growth in the experiment with HCC-2998 colon was 93.9%; in the experiment with KM12 colon, 106%.
In the case of `COc1cc2nc(Cl)nc(Nc3cccc(C(=O)/C=C/c4ccccc4)c3)c2cc1OC`, the growth in the experiment with T-47D breast was 68.8%; with BT-549 breast it was 62.9%; in the experiment on MDA-MB-435 melanoma it was 36.5%; in the experiment on SW-620 colon, -11.9% (active); with MCF7 breast, 12.3%; with HCT-116 colon, -52.1% (active). Besides, the values for the growth in the experiment with HCC-2998 colon and in the experiment on KM12 colon were 57.4% and 9.13% (active), respectively.
